Our source for the inhibition values is ChEMBL document CHEMBL1961873, “Compounds: GSK PKIS; Assays: Nanosyn kinase panel” (2012).

Assay [1] concerns the target 5'-AMP-activated protein kinase catalytic subunit alpha-2 (Homo sapiens) (UniProt P54646). The conditions noted are these: at 1 µM.
The target of assay [2] is T1, NUAK family SNF1-like kinase 1 (Homo sapiens) (UniProt O60285).
T1 sequence (whole entry): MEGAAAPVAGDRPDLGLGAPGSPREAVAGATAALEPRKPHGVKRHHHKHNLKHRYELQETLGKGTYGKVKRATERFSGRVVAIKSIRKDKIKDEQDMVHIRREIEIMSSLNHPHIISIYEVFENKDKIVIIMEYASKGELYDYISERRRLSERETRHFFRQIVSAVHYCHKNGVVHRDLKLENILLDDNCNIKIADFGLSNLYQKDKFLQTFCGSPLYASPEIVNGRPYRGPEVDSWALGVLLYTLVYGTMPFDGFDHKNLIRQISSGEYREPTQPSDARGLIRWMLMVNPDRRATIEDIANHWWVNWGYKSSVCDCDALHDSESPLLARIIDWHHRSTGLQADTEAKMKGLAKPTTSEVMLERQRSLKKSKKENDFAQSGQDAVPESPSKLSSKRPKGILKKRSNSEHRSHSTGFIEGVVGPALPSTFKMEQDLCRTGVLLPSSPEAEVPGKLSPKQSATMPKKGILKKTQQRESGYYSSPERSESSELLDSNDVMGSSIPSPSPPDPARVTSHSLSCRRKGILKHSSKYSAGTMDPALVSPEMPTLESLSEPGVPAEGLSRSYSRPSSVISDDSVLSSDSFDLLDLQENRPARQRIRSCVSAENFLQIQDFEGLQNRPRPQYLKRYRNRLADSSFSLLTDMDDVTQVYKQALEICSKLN
The settings on record: at 0.1 µM.

The target of assay [3] is T1, NUAK family SNF1-like kinase 1 (Homo sapiens). The settings on record: at 1 µM.
The target of assay [4] is T2, Serine/threonine-protein kinase BRSK1 (Homo sapiens) (UniProt Q8TDC3).
T2 sequence (whole entry): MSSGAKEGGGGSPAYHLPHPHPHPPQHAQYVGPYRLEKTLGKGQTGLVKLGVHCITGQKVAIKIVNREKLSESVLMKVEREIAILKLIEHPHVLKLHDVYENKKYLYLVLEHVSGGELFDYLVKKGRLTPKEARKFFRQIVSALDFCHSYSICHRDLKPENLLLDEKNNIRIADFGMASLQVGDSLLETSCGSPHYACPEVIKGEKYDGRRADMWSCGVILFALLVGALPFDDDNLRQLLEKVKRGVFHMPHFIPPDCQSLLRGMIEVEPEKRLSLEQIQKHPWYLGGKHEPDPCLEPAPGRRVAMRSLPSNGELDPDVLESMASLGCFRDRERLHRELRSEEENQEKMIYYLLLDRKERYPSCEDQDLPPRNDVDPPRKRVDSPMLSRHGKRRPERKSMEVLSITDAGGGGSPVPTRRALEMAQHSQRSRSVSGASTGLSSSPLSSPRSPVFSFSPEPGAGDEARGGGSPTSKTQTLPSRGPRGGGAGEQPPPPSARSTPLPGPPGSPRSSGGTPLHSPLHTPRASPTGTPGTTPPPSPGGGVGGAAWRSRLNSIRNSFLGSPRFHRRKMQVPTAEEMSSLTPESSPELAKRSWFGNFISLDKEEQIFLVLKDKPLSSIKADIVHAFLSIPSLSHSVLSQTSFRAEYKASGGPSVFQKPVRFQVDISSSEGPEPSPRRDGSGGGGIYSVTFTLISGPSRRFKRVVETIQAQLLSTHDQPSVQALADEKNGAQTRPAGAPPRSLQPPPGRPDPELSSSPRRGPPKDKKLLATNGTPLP
The settings on record: at 0.1 µM.

The target in assay [5] is T2, Serine/threonine-protein kinase BRSK1 (Homo sapiens). The settings on record: at 1 µM.
Assay [6] concerns the target T3, Serine/threonine-protein kinase BRSK2 (Homo sapiens) (UniProt Q8IWQ3).
T3 sequence (whole entry): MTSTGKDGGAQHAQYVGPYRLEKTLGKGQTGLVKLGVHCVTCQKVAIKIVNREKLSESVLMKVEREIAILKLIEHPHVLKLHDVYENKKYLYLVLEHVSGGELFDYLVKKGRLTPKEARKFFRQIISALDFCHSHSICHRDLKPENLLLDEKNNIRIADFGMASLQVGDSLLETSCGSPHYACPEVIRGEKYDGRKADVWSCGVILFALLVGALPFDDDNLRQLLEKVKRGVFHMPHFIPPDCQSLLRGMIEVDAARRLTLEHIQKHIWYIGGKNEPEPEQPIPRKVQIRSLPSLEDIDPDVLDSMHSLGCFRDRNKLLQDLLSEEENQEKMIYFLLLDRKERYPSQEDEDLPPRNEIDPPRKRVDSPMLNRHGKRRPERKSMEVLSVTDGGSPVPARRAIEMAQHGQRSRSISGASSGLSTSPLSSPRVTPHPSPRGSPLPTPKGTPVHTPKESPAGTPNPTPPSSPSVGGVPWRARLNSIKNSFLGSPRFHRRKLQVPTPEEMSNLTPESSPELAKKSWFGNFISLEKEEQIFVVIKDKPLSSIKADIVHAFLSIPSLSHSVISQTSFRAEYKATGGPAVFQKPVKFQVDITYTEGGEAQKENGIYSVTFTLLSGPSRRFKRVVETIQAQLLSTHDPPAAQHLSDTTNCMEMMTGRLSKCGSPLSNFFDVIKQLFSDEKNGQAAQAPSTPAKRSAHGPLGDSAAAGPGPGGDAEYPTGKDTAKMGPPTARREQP
The conditions noted are these: at 0.1 µM.

For assay [7], the target named is T3, Serine/threonine-protein kinase BRSK2 (Homo sapiens). The conditions noted are these: at 1 µM.
Assay [8] has as its target Calcium/calmodulin-dependent protein kinase type 1D (Homo sapiens) (UniProt Q8IU85). The settings on record: at 0.1 µM.
Assay [9] shares this target. The conditions noted are these: at 1 µM.
Assay [10] deals with Calcium/calmodulin-dependent protein kinase type II subunit alpha (Homo sapiens) (UniProt Q9UQM7). The conditions noted are these: at 0.1 µM.
Assay [11] has the same target. The conditions noted are these: at 1 µM.
Assay [12] addresses Calcium/calmodulin-dependent protein kinase type II subunit delta (Homo sapiens) (UniProt Q13557). The conditions noted are these: at 0.1 µM.
The target is the same in assay [13]. The conditions noted are these: at 1 µM.
Assay [14] addresses T4, Calcium/calmodulin-dependent protein kinase type IV (Homo sapiens) (UniProt Q16566).
T4 sequence (whole entry): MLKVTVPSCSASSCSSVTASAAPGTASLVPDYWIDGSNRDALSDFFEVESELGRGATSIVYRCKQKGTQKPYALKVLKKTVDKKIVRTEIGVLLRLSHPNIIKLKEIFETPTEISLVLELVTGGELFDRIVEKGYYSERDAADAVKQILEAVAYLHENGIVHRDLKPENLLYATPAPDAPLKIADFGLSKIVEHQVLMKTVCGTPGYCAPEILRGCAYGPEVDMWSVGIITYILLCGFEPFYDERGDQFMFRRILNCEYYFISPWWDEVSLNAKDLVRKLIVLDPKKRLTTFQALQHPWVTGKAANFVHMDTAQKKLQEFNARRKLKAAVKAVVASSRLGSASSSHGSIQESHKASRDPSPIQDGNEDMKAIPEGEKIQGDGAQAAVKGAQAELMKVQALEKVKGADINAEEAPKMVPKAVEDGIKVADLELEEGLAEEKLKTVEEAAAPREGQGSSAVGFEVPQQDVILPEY
The settings on record: at 0.1 µM.

In assay [15] the target is T4, Calcium/calmodulin-dependent protein kinase type IV (Homo sapiens). The settings on record: at 1 µM.
For assay [16], the target named is T5, Serine/threonine-protein kinase Chk1 (Homo sapiens) (UniProt O14757).
T5 sequence (whole entry): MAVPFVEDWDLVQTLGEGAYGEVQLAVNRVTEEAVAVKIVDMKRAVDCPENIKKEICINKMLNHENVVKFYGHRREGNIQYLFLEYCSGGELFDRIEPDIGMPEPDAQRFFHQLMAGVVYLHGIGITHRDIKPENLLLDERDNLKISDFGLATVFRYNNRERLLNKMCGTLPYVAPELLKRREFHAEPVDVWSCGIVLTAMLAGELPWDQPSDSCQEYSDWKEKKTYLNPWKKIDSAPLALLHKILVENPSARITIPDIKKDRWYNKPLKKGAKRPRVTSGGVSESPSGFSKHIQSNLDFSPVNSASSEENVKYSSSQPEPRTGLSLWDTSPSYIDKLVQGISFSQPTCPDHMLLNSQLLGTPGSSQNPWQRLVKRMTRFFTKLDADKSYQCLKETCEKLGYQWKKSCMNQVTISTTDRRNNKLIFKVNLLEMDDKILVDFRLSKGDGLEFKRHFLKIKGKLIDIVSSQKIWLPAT
The settings on record: at 0.1 µM.

Assay [17] has as its target T5, Serine/threonine-protein kinase Chk1 (Homo sapiens). The conditions noted are these: at 1 µM.
In assay [18] the target is Serine/threonine-protein kinase Chk2 (Homo sapiens) (UniProt O96017). The conditions noted are these: at 0.1 µM.
Assay [19] shares this target. The conditions noted are these: at 1 µM.
In assay [20] the target is Death-associated protein kinase 1 (Homo sapiens) (UniProt P53355). The conditions noted are these: at 0.1 µM.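 Note: reported figure is the mean inhibition of DAPK1.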
Death-associated protein kinase 1 (Homo sapiens), sequence (P53355 whole entry, looked up): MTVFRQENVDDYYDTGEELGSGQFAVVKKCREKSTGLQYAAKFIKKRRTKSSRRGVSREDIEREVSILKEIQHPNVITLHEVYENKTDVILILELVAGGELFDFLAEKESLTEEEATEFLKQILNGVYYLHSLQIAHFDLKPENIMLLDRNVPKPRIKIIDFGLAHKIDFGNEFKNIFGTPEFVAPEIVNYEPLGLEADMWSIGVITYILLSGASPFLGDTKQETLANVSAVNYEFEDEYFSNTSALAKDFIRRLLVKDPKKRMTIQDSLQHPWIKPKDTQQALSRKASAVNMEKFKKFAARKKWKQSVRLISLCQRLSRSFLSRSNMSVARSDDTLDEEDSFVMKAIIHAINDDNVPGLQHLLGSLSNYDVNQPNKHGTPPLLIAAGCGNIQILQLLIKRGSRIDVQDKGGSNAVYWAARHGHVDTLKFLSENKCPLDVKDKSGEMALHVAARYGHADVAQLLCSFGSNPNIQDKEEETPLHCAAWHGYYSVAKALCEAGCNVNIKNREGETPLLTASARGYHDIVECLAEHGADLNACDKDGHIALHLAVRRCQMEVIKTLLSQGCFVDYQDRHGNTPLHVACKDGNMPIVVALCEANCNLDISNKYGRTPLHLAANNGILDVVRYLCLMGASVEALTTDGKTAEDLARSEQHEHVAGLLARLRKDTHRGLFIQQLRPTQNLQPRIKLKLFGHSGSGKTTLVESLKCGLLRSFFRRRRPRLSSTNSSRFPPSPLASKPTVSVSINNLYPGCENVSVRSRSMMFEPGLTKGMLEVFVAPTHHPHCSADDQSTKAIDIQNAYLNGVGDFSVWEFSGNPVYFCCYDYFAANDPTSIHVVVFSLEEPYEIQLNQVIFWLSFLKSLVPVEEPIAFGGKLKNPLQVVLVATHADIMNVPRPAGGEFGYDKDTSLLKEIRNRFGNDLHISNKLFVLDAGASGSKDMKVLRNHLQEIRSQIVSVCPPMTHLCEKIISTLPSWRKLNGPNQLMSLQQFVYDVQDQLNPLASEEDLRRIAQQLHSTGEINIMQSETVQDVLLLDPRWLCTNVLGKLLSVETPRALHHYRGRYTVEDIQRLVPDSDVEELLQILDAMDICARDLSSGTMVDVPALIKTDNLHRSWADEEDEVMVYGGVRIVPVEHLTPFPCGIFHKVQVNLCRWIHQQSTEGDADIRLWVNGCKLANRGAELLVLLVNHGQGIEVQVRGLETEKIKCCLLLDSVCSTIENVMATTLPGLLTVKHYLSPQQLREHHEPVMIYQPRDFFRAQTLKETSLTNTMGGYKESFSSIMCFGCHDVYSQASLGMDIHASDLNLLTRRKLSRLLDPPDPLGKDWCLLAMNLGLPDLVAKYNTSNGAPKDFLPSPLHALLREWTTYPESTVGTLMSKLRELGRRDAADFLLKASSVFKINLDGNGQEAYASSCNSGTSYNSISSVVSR

Serine/threonine-protein kinase Chk2 (Homo sapiens), sequence (O96017 whole entry): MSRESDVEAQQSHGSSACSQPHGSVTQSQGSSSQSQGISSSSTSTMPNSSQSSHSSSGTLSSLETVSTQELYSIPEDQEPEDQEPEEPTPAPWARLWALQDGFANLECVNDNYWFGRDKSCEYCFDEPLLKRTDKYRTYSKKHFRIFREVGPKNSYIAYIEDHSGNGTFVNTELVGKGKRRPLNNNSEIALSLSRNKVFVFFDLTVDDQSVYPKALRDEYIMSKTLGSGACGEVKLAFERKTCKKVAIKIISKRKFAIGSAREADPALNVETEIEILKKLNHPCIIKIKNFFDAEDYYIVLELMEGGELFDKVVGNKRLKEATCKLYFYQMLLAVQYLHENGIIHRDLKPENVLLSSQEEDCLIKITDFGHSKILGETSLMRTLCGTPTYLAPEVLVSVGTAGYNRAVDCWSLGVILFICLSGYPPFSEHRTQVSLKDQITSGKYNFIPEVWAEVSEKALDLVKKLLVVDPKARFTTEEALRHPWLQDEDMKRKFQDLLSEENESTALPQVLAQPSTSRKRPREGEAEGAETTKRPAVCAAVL
5'-AMP-activated protein kinase catalytic subunit alpha-2 (Homo sapiens), sequence (P54646 whole entry, looked up): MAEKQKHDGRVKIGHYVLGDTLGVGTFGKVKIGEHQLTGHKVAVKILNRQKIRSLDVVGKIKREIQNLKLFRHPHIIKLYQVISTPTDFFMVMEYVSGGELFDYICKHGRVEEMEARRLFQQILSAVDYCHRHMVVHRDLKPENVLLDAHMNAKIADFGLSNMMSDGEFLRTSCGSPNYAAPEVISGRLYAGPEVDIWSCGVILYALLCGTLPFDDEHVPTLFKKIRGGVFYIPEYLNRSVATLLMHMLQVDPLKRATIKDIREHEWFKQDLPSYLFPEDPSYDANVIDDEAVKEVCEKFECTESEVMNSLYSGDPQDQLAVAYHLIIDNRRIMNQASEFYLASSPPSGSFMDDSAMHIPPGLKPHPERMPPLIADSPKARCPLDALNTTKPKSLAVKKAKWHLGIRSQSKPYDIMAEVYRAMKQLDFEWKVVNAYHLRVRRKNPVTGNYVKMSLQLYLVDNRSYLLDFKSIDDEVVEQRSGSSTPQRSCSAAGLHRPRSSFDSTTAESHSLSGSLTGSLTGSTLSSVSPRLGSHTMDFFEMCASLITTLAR
Calcium/calmodulin-dependent protein kinase type 1D (Homo sapiens), sequence (Q8IU85 whole entry, looked up): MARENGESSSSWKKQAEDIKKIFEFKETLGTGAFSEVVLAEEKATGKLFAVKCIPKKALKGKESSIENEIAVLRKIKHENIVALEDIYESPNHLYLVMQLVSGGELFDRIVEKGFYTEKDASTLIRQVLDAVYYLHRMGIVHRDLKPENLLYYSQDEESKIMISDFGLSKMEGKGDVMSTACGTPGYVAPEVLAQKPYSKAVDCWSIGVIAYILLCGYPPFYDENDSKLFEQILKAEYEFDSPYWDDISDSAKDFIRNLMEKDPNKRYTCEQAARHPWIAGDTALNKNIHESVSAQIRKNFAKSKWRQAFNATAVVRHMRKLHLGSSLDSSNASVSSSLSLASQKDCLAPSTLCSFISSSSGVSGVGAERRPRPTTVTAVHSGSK
Calcium/calmodulin-dependent protein kinase type II subunit alpha (Homo sapiens), sequence (Q9UQM7 whole entry): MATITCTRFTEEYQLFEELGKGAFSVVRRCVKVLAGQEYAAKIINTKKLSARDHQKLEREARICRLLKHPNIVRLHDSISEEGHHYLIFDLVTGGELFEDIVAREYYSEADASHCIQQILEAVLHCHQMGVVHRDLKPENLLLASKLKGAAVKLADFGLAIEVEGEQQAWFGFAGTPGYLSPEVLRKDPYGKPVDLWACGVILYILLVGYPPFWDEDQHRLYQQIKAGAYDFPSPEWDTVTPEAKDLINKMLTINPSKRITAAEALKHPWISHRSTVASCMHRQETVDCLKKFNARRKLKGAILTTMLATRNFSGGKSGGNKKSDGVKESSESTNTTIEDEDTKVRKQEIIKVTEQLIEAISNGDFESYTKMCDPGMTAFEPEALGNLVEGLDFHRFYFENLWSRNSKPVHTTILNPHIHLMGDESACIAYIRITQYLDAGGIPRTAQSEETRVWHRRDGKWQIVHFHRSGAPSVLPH
Calcium/calmodulin-dependent protein kinase type II subunit delta (Homo sapiens), sequence (Q13557 whole entry): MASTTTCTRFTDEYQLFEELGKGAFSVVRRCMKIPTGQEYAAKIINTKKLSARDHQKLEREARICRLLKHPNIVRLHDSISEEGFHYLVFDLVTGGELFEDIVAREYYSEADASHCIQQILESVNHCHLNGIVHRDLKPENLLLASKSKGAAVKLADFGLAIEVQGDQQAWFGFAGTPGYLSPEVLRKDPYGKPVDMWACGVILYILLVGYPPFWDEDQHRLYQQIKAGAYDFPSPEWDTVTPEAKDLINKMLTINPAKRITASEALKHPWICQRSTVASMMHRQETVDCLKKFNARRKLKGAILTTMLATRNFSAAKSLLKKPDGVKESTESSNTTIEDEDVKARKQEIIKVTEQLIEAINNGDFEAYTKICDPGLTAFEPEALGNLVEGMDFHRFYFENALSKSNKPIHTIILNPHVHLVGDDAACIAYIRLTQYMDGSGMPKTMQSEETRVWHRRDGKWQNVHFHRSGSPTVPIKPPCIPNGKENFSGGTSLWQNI

As to `COc1cc(Nc2ncc(-c3ccccc3)o2)cc(OC)c1OC`, the inhibition in [1] was 5.35%; in assay [2] it was 24.4%; in [3] it was 61%; in assay [4] it was -0.43%; in [5], 5.91%; in assay [6], 0.44%. Moreover, the inhibition in assay [7] is 10.5%; in [8] it was -1.93%; in assay [9], -0.01%; in assay [10] it was -3.81%; in assay [11], -0.38%; in [12], -2.56%. The inhibition in assay [13] was 5.55%; in assay [14] it was -4.13%; in [15], 0.09%; in [16], 1.58%; in [17], 5.64%; in [18] it was -3.16%. Moreover, the results for the inhibition in [19] and in assay [20] were 1.28% and 1.78%, respectively.
As for `O=C1Nc2ccc(I)cc2C1=Cc1cc(Br)c(O)c(Br)c1`, the inhibition is 3.18% in assay [1]; -1.04% in assay [2]; 3.51% in [3]; 3.87% in [4]; 0.15% in assay [5]; 0.3% in assay [6]. The inhibition stood at 2.23% in assay [7]; 1.27% in assay [8]; 2.96% in assay [9]; 4.96% in assay [10]; 7.25% in [11]; 3.27% in [12]. For the same compound, the inhibition in assay [13] is 9.08%; in assay [14] it was 0.52%; in assay [15], 4.99%; in assay [16], 0.05%; in assay [17], -0.68%; in [18], 4.44%. The inhibition in [19] is 9.44%; in assay [20], 1.46%.
In the case of `CN(c1ccc(NC(=O)Nc2c(Cl)cccc2Cl)cc1)c1ccnc(Nc2cccc(CS(C)(=O)=O)c2)n1`, the inhibition in assay [1] stood at 3.21%; in [2], 9.51%; in assay [3] it was 30.2%; in [4], 0.84%; in [5], 9.78%; in assay [6] it was 2.74%. Further, the inhibition is 8.66% in [7]; 1.34% in [8]; -0.13% in assay [9]; 2.56% in assay [10]; 2.73% in [11]; 1.22% in assay [12]. In addition, the inhibition is -0.38% in [13]; -1.59% in assay [14]; -4.21% in assay [15]; 1.99% in assay [16]; 4.63% in [17]; 10.1% in [18]. The inhibition in assay [19] amounted to 16.8%; in [20], 4.55%.
`COc1ccc(C2=C(N3CCc4ccccc43)C(=O)NC2=O)cc1`: the inhibition worked out at 5.49% in assay [1]; 3.26% in [2]; 9.32% in [3]; 1.07% in assay [4]; 3.32% in assay [5]; 2.56% in assay [6]. Besides, the inhibition in [7] came out at 3.2%; in [8], 0.57%; in [9] it was 1.29%; in assay [10] it was 5.74%; in assay [11], 4.72%; in assay [12], 4.35%. Moreover, the inhibition was 7.01% in assay [13]; 0.45% in assay [14]; 0.33% in assay [15]; 3.53% in [16]; 3.47% in [17]; 3.04% in assay [18]. Also, the results for the inhibition in assay [19] and in assay [20] were 3.92% and 3.58%, respectively.
Consider `C/C(Nc1ccc(S(N)(=O)=O)cc1)=C1/C(=O)Nc2ccccc21`, for which the inhibition in [1] amounted to 4.96%; in assay [2], 6.3%; in assay [3], 34%; in assay [4] it was 1.67%; in assay [5], 18.9%; in assay [6], 4.55%. The inhibition in assay [7] was 31.1%; in [8] it was -0.31%; in assay [9], -0.55%; in [10], -4.87%; in [11], -2.07%; in assay [12] it was -2.27%. Besides, the inhibition is 3.2% in assay [13]; -2.35% in assay [14]; -0.89% in assay [15]; 4.5% in assay [16]; 10.1% in [17]; -0.44% in assay [18]. For the same compound, the inhibition in [19] turned out to be 14.5%; in assay [20], 1.47%.
